PubChem BioAssay (NCI)
This is part of a sample that, as a whole, favours compounds with a hit. Of some 79,000 tested, about 15% had one in any assay. A number with no mark means an inactive call. Calls of active or inactive are those of the source. No stated cut-off is given here; in the data, active means growth inhibition above about 70%; inactive means the rest.

Experiments:
[1] = NCI Yeast Anticancer Drug Screen. Data for the rad50 strain (AID 155);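 further: 0% = growth of vehicle-only cultures of the same strain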; conditions: S. cerevisiae rad50 strain growth inhibition, hits give high values
How it was run: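 Yeast carrying a defined DNA repair defect were exposed to test compounds, and growth was compared with vehicle-treated controls to give percent inhibition.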

[2] = NCI Yeast Anticancer Drug Screen. Data for the mec2-1 strain (AID 157); conditions: S. cerevisiae mec2-1 strain, hits give high values
How it was run: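 Cells of the genetically defined mec2-1 yeast strain are incubated with test compound. Inhibition of growth is calculated against vehicle-treated controls.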

[3] = NCI Yeast Anticancer Drug Screen. Data for the sgs1 mgt1 strain (AID 161);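 further: 0% = growth of cultures given vehicle only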; conditions: S. cerevisiae sgs1 mgt1 strain, hits give high values
How it was run: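 Inhibition of yeast growth, normalised to vehicle-treated controls, is reported for a strain bearing genetic alterations in DNA damage repair.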

[4] = NCI Yeast Anticancer Drug Screen. Data for the cln2 rad14 strain (AID 165);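 further: 0% = growth equal to vehicle treated cultures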; conditions: S. cerevisiae cln2 rad14 strain, hits give high values
How it was run: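 The screen exposed genetically defined yeast (cln2 rad14) to test compounds and scored growth inhibition relative to vehicle-treated controls.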

[5] = NCI Yeast Anticancer Drug Screen. Data for the bub3 strain (AID 167); conditions: S. cerevisiae bub3 mutant strain, hits give high values
How it was run: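 Compounds were applied to a genetically altered yeast strain carrying a cell-cycle control defect. Growth inhibition was scored against vehicle-treated controls.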

[6] = NCI Yeast Anticancer Drug Screen. Data for the mlh1 rad18 strain (AID 175); conditions: S. cerevisiae mlh1 rad18 strain growth inhibition, hits give high values
How it was run: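 Compound-treated yeast growth, normalised to vehicle controls. Strain bears defined DNA repair mutations.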

[7] = at 5.0 µM (retest, dose inferred, filed as 0.5)
[8] = at 50.0 µM (retest, dose inferred, filed as 5.0)

CN(C)Cc1ccc2c(c1)c1c(n2Cc2ccccc2)CCCC1
growth inhibition [1, 7]: -2% | growth inhibition [1, 8]: 94% (active) | growth inhibition ([1]; at 50.0 µM): 84.3% (active) | growth inhibition [2, 7]: -7% | growth inhibition [2, 8]: 84% (active) | growth inhibition ([2]; at 50.0 µM): 70.2% (active) | growth inhibition [3, 7]: -4% | growth inhibition [3, 8]: 20% | growth inhibition ([3]; at 50.0 µM): 90.4% (active) | growth inhibition [4, 7]: -5% | growth inhibition [4, 8]: 96% (active) | growth inhibition ([4]; at 50.0 µM): 86.7% (active) | growth inhibition [5, 7]: -8% | growth inhibition [5, 8]: 96% (active) | growth inhibition ([5]; at 50.0 µM): 97.9% (active) | growth inhibition [6, 7]: 3% | growth inhibition [6, 8]: 97% (active) | growth inhibition ([6]; at 50.0 µM): 97.7% (active)

c1ccc(-c2cc(CN3CCOCC3)c(-c3ccccc3)o2)cc1
growth inhibition [1, 7]: -1% | growth inhibition [1, 8]: 98% (active) | growth inhibition ([1]; at 50.0 µM): 52.8% | growth inhibition [2, 7]: -6% | growth inhibition [2, 8]: 99% (active) | growth inhibition ([2]; at 50.0 µM): 51.9% | growth inhibition [3, 7]: 3% | growth inhibition [3, 8]: 99% (active) | growth inhibition ([3]; at 50.0 µM): 57.9% | growth inhibition [4, 7]: -6% | growth inhibition [4, 8]: 99% (active) | growth inhibition ([4]; at 50.0 µM): 56.4% | growth inhibition [5, 7]: 1% | growth inhibition [5, 8]: 99% (active) | growth inhibition ([5]; at 50.0 µM): 55.8% | growth inhibition [6, 7]: -2% | growth inhibition [6, 8]: 99% (active) | growth inhibition ([6]; at 50.0 µM): 54.1%

COc1ccc(C(=O)Nc2ccc(Cl)cc2)cc1
growth inhibition [1, 7]: -21% | growth inhibition [1, 8]: -17% | growth inhibition ([1]; at 50.0 µM): 3.75% | growth inhibition [2, 7]: -26% | growth inhibition [2, 8]: -12% | growth inhibition ([2]; at 50.0 µM): 1.85% | growth inhibition [3, 7]: 0% | growth inhibition [3, 8]: 0% | growth inhibition ([3]; at 50.0 µM): 5.85% | growth inhibition [4, 7]: -7% | growth inhibition [4, 8]: 5% | growth inhibition ([4]; at 50.0 µM): 44.2% | growth inhibition [5, 7]: -14% | growth inhibition [5, 8]: -6% | growth inhibition ([5]; at 50.0 µM): -8.95% | growth inhibition [6, 7]: -8% | growth inhibition [6, 8]: -11% | growth inhibition ([6]; at 50.0 µM): -23.3%

CC(=O)N1CC(C)CC2OC3(CCC4C5CCC6CC(O)CCC6(C)C5C(=O)C4C3C)C(C)C21 (stereo not given)
growth inhibition [1, 7]: 10% | growth inhibition [1, 8]: 98% (active) | growth inhibition ([1]; at 50.0 µM): 91.6% (active) | growth inhibition [2, 7]: 1% | growth inhibition [2, 8]: 98% (active) | growth inhibition ([2]; at 50.0 µM): 93.7% (active) | growth inhibition [3, 7]: 19% | growth inhibition [3, 8]: 97% (active) | growth inhibition ([3]; at 50.0 µM): 92.6% (active) | growth inhibition [4, 7]: 26% | growth inhibition [4, 8]: 98% (active) | growth inhibition ([4]; at 50.0 µM): 92.5% (active) | growth inhibition [5, 7]: 14% | growth inhibition [5, 8]: 98% (active) | growth inhibition ([5]; at 50.0 µM): 92.2% (active) | growth inhibition [6, 7]: -20% | growth inhibition [6, 8]: 98% (active) | growth inhibition ([6]; at 50.0 µM): 91.8% (active)

COc1cc(C(c2ccccc2)c2ccccc2)c2ccccc2c1O
growth inhibition [1, 7]: 15% | growth inhibition [1, 8]: 51% | growth inhibition ([1]; at 50.0 µM): 33.3% | growth inhibition [2, 7]: 15% | growth inhibition [2, 8]: 41% | growth inhibition ([2]; at 50.0 µM): 16.6% | growth inhibition [3, 7]: -17% | growth inhibition [3, 8]: 25% | growth inhibition ([3]; at 50.0 µM): 61.4% | growth inhibition [4, 7]: 13% | growth inhibition [4, 8]: 73% (active) | growth inhibition ([4]; at 50.0 µM): 44.9% | growth inhibition [5, 7]: 8% | growth inhibition [5, 8]: 70% (active) | growth inhibition ([5]; at 50.0 µM): 40.2% | growth inhibition [6, 7]: 24% | growth inhibition [6, 8]: 75% (active) | growth inhibition ([6]; at 50.0 µM): 74% (active)

C/C(=N\NC(=O)c1ccc([N+](=O)[O-])cc1)c1ccccc1
growth inhibition [1, 7]: 8% | growth inhibition [1, 8]: -5% | growth inhibition ([1]; at 50.0 µM): -2.65% | growth inhibition [2, 7]: -19% | growth inhibition [2, 8]: -1% | growth inhibition ([2]; at 50.0 µM): -5.45% | growth inhibition [3, 7]: 6% | growth inhibition [3, 8]: -6% | growth inhibition ([3]; at 50.0 µM): 10.3% | growth inhibition [4, 7]: 2% | growth inhibition [4, 8]: 11% | growth inhibition ([4]; at 50.0 µM): -7.95% | growth inhibition [5, 7]: 9% | growth inhibition [5, 8]: 14% | growth inhibition ([5]; at 50.0 µM): 38.8% | growth inhibition [6, 7]: 15% | growth inhibition [6, 8]: 26% | growth inhibition ([6]; at 50.0 µM): -7.2%

O=C(O)C1CCCCC1.[Ag]
growth inhibition [1, 7]: 43% | growth inhibition [1, 8]: 99% (active) | growth inhibition ([1]; at 50.0 µM): 90.3% (active) | growth inhibition [2, 7]: 42% | growth inhibition [2, 8]: 99% (active) | growth inhibition ([2]; at 50.0 µM): 92% (active) | growth inhibition [3, 7]: 99% (active) | growth inhibition [3, 8]: 99% (active) | growth inhibition ([3]; at 50.0 µM): 93.2% (active) | growth inhibition [4, 7]: 99% (active) | growth inhibition [4, 8]: 99% (active) | growth inhibition ([4]; at 50.0 µM): 91% (active) | growth inhibition [5, 7]: 99% (active) | growth inhibition [5, 8]: 100% (active) | growth inhibition ([5]; at 50.0 µM): 90.6% (active) | growth inhibition [6, 7]: 34% | growth inhibition [6, 8]: 100% (active) | growth inhibition ([6]; at 50.0 µM): 90.5% (active)

O=C1c2ccccc2C(=O)[C@@]23O[C@@]12C1(Oc2cccc4cccc(c24)O1)[C@@H]1O[C@@H]1[C@@H]3O
growth inhibition [1, 7]: 79% (active) | growth inhibition [1, 8]: 98% (active) | growth inhibition ([1]; at 50.0 µM): 88.1% (active) | growth inhibition [2, 7]: 84% (active) | growth inhibition [2, 8]: 99% (active) | growth inhibition ([2]; at 50.0 µM): 91% (active) | growth inhibition [3, 7]: 62% | growth inhibition [3, 8]: 99% (active) | growth inhibition ([3]; at 50.0 µM): 91.2% (active) | growth inhibition [4, 7]: 48% | growth inhibition [4, 8]: 98% (active) | growth inhibition ([4]; at 50.0 µM): 88.7% (active) | growth inhibition [5, 7]: 56% | growth inhibition [5, 8]: 99% (active) | growth inhibition ([5]; at 50.0 µM): 89.5% (active) | growth inhibition [6, 7]: 85% (active) | growth inhibition [6, 8]: 98% (active) | growth inhibition ([6]; at 50.0 µM): 84.9% (active)

Nc1ncc2ccccc2c1-c1ccc(NC(=O)CCCl)cc1
growth inhibition [1, 7]: -1% | growth inhibition [1, 8]: 36% | growth inhibition ([1]; at 50.0 µM): 70% (active) | growth inhibition [2, 7]: -3% | growth inhibition [2, 8]: 40% | growth inhibition ([2]; at 50.0 µM): 14.8% | growth inhibition [3, 7]: -2% | growth inhibition [3, 8]: 39% | growth inhibition ([3]; at 50.0 µM): 31.6% | growth inhibition [4, 7]: -1% | growth inhibition [4, 8]: 23% | growth inhibition ([4]; at 50.0 µM): -4.85% | growth inhibition [5, 7]: 6% | growth inhibition [5, 8]: 59% | growth inhibition ([5]; at 50.0 µM): 21.6% | growth inhibition [6, 7]: -2% | growth inhibition [6, 8]: 55% | growth inhibition ([6]; at 50.0 µM): 45%

S=C1NC2=C(CSC/C2=C\c2cccc(Br)c2)C(c2cccc(Br)c2)N1 (stereo not given)
growth inhibition [1, 7]: 9% | growth inhibition [1, 8]: 98% (active) | growth inhibition ([1]; at 50.0 µM): 92.7% (active) | growth inhibition [2, 7]: 1% | growth inhibition [2, 8]: 98% (active) | growth inhibition ([2]; at 50.0 µM): 94.3% (active) | growth inhibition [3, 7]: -1% | growth inhibition [3, 8]: 98% (active) | growth inhibition ([3]; at 50.0 µM): 95.7% (active) | growth inhibition [4, 7]: -8% | growth inhibition [4, 8]: 96% (active) | growth inhibition ([4]; at 50.0 µM): 90% (active) | growth inhibition [5, 7]: -15% | growth inhibition [5, 8]: 98% (active) | growth inhibition ([5]; at 50.0 µM): 93.8% (active) | growth inhibition [6, 7]: 5% | growth inhibition [6, 8]: 98% (active) | growth inhibition ([6]; at 50.0 µM): 93.8% (active)
